TDP1 block: inhibitors of human tyrosyl-DNA phosphodiesterase TDP1. 350,000 tested, 0.28% active. recombinant TDP1, AlphaScreen DNA substrate cleavage. Q9NUW8. AID 485290. Potency, µM (titrated, usually from 130 µM), for the others: at the highest dose activity change, negative = inhibition, usual class: inhibitors; further: potency means the concentration at half of the fitted maximal effect; nearly all actives have a fitted effect of over 40% in size
Target sequence (Q9NUW8 whole entry, looked up): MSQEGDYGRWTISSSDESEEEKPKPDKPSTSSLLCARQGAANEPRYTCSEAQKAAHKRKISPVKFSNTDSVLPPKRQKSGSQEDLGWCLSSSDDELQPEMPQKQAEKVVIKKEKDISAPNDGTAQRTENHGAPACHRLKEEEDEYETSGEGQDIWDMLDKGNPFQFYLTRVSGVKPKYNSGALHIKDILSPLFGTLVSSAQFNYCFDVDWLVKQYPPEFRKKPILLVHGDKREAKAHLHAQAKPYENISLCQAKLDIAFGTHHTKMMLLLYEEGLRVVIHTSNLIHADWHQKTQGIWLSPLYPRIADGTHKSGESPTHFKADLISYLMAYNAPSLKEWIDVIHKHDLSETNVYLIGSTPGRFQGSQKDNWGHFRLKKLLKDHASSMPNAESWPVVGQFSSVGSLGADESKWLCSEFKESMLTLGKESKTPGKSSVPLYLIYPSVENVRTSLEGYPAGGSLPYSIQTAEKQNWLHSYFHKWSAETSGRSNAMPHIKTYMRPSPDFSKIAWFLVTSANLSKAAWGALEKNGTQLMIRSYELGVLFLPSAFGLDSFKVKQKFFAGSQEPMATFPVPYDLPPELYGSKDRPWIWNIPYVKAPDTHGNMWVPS
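Here, a 5' biotin and 3' phosphotyrosine-FITC DNA oligonucleotide reports Tdp1 activity: intact substrate bridges AlphaScreen beads, while cleavage leaves a 3' phosphate and drops signal. All incubations at room temperature.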
TDP1 cell noCPT: qHTS for Inhibitors of human tyrosyl-DNA phosphodiesterase 1 (TDP1): qHTS in cells in absence of CPT; DT40 Tdp1-/- hTDP1 cells, no CPT, ATP luminescence, 48 h; Potency, µM (series often up to 46.2 µM), without a hit: at the top dose activity change, negative = growth inhibition, actives largely listed as inhibitors; 420,000 tested, 15% active; AID 686978, 2013; further: potency means the concentration at half of the fitted maximal effect; nearly all actives have a fitted effect of over 55% in size
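Stably hTDP1-transfected Tdp1-null chicken DT40 cells were treated with library compounds minus camptothecin and grown for at least 48 hr at 37 °C, after which cellular ATP was quantified by luminescence.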
Giardia killer: Giardia lamblia killing. Giardia lamblia trophozoite viability. 340,000 tested, 0.15% active. activity change, % at 7.66 µM, hits read low; in the data active means activity change below about -80%; inconclusive means between about -30% and that limit;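 further: parasites exposed to compound for two days anaerobically before the ATP read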
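Anaerobic 48 hrs incubation at 37 deg C of 100 trophozoites/well with test compounds; ATPLite 1-Step luminescence, 15-30 min RT, reports cellular ATP as viability.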
ELG1 DNA repair: ELG1-dependent DNA repair inhibition. HEK293T ELG1-luciferase reporter, luminescence, 16 h; DNA damage induced by 5-fluorouridine. Potency, µM (series often up to 46.1 µM), inactives show top-dose activity change, negative = inhibition, actives largely listed as inhibitors. 330,000 tested, 2.3% active. AID 504467; further: potency means the concentration at half of the fitted maximal effect; nearly all actives have a fitted effect of over 55% in size
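Quantitative HTS, concentration-response format. 2,000 cells/well co-treated with 5-fluorouridine and compound, 16 hr in 5% CO2 at 37 °C; ONE-Glo luminescence read after 30 min.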
IL-1B inflam inh: inhibitors of inflammasome signaling (IL-1 beta secretion) | THP-1 LPS/ATP IL-1B secretion, AlphaLISA, 16 h; active compounds read low | activity change, % at 57.5 µM | 360,000 tested, 4.7% active | AID 743279; in the data active means activity change below about -50%; inconclusive means mostly about -30% to -49%
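Secreted IL-1B measured by AlphaLISA bead assay after 16 h compound exposure of THP-1 cells; compounds (final up to 57.5 uM) added 1 h before LPS (250 ng/mL) and ATP (1.25 mM) stimulation; lower signal means less secretion.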
DT40 TDP1 CPT: DT40-hTDP1 cell growth loss with CPT; 420,000 tested, 12% active; chicken DT40 Tdp1-/-;hTDP1 cells + 20 nM CPT, ATP luminescence, 48 h; Potency, µM (doses to about 46.2 µM), for inactives: at the top dose activity change, negative = growth inhibition, hits mostly inhibitors; further: potency means the concentration at half of the fitted maximal effect; nearly all actives have a fitted effect of over 55% in size
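Chicken DT40 Tdp1-/- cells complemented with human TDP1, 400 cells/well, exposed to compounds plus 20 nM camptothecin for at least 48 h at 37 C; viability read as ATP content by CellTiter-Glo luminescence.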
An asterisk follows results filed as active; ? = inconclusive; · = not tested or not shown; [ ] = another dose, or the depositor's remark. Compounds with a hit are over-represented: about 19% of the library has one in this group of screens. Unless noted, the call rests on the fitted dose curve; in most records, active means well fitted curve in the direction sought with a large enough effect; inconclusive means small, poorly fitted or top-dose-only effect, or another doubt; inactive means no such curve, though single readings can be large; an effect the other way counts as inactive or inconclusive. On the % scale 0 is the no-effect control and ±100 the full control effect.

SMILES	TDP1 block	TDP1 cell noCPT	Giardia killer	ELG1 DNA repair	IL-1B inflam inh	DT40 TDP1 CPT
CC1C=CCC2C(=O)N(c3cccc(C(=O)NCc4ccccc4)c3)C(=O)C12 (stereo not given)	·	5%	2	-9%	6	-5%
CCOC(=O)C1=C(c2ccccc2)NC(=S)NC1c1ccc(C)c([N+](=O)[O-])c1 (stereo not given)	0%	16µM*	11	?	57	23µM*
CCOC(=O)c1nc(C)n(-c2cc(Cl)ccc2Cl)n1	-5%	-7%	-5	-1%	-12	-4%
C/C(=N\NC(=S)NCc1ccccc1)c1ccc(C(C)(C)C)cc1	10%	23µM*	-16	?	-27	18µM*
CN(C)S(=O)(=O)c1cccc(NC(=S)N/N=C/c2ccc(O)c(O)c2O)c1	·	16µM*	0	16µM*	-13	?
Cc1cccc(/C=C/c2nc3ccccc3c(=O)n2Cc2ccccc2)c1	3%	?	4	?	-70*	?
O=C(O)[C@@H]1CN[C@@H](C(=O)O)C1	2%	-16%	·	·	·	9%
C(=C\c1ccnc2ccccc12)/c1ccc(N(Cc2ccccc2)Cc2ccccc2)cc1	·	13µM*	·	·	·	13µM*
CCN(CCNC(=O)C1CCCN(Cc2nc(-c3ccc(OC)cc3)oc2C)C1)c1ccccc1 (stereo not given)	12%	23µM*	13	?	-73*	16µM*
CC(=O)c1cc2c(cc1O)OC(C)(C)C=C2	22µM*	-9%	·	·	·	-6%
O=C(Nc1ccc(Cl)cc1)c1ccc(-n2cnnc2)cc1	8%	0%	·	·	·	7%
COc1ccc(CCN2C(=O)N(c3cccc(C)c3)C(=O)C2CC(=O)Nc2ccccc2)cc1OC (stereo not given)	4%	?	·	·	·	23µM*
CC(C)c1onc(C(=O)NCc2ccccc2)c1[N+](=O)[O-]	0%	21µM*	2	0%	-9	16µM*
COc1cc(OC)cc(-c2nc3nc(C)c(CCC(=O)Nc4cc(C)cc(C)c4)c(C)n3n2)c1	6%	?	·	·	·	-1%
O=C(NC1CCCC1)C1C(c2ccc(C(F)(F)F)cc2)=Nc2ccccc2N1C(=O)c1ccco1 (stereo not given)	·	?	·	·	9	16µM*
CCCCCCCCNCCS(=O)(=O)NCCCCCCCC	·	16µM*	2	·	0	?
CSc1ccc(S(=O)(=O)NCC(=O)OCC(=O)NCc2cccs2)cc1[N+](=O)[O-]	-13%	-19%	-3	7%	-66*	-6%
CN(Cc1ccccc1)c1ccc2nnc(-c3ccccc3)n2n1	7%	?	8	?	-26	?
Cc1cc(C)nc(NC(=O)CSc2nc3ccccc3s2)n1	-3%	5%	4	?	50	-16%
CCCC(NC(=O)Cc1c(C)c2c(cc(C)c3c(C)coc32)oc1=O)C(=O)O (stereo not given)	·	17%	-8	9%	9	13%
O=C(Nc1ccc(Nc2ccccc2)cc1)c1cc([N+](=O)[O-])ccc1Cl	10%	16µM*	-11	?	-67*	?
O=C1Nc2ccc([N+](=O)[O-])cc2C1(O)N1CCCCCC1 (stereo not given)	2%	-6%	-4	13%	11	-3%
COc1ccc(CCNC(=O)CSc2ncc3c(n2)-c2cc(Cl)ccc2N(Cc2ccccc2)S3(=O)=O)cc1OC	8%	-11%	·	·	·	-23%
CC(C)CNC(=S)NC(=O)c1ccc(F)cc1	1%	?	-3	?	1	18µM*
O=C(/C=C/c1cccc([N+](=O)[O-])c1)c1ccco1	·	3.7µM*	?	?	-7	4.6µM*
SMILES	TDP1 block	TDP1 cell noCPT	Giardia killer	ELG1 DNA repair	IL-1B inflam inh	DT40 TDP1 CPT
O=C(O)c1cc(S(=O)(=O)Nc2ccc3cn[nH]c3c2)ccc1Cl	3%	2%	-15	11%	12	2%
Cc1ccc(C)c(OCCC(=O)NNC(=O)Cn2nc(C)cc2C)c1	-6%	-21%	-15	1%	9	-7%
COCCn1c(C)cc(C(=O)COC(=O)c2cncc(Br)c2)c1C	-1%	?	9	?	-11	?
Cc1ccc(-c2nnc(N3CCN(C(=O)CSc4ncn[nH]4)CC3)c3ccccc23)cc1	7%	?	-15	0%	?	16µM*
COc1ccc(CNC(=O)C2CCN(C(=O)N3CCOc4ccc(Cl)cc43)CC2)cc1	9%	?	·	·	·	?
CCn1c(=O)c2cc(C(=O)NCCc3cc(OC)ccc3OC)sc2c2ccccc21	1%	8.2µM*	·	·	·	-3%
COc1cccc(-n2nnnc2SCC(=O)NCc2ccc3c(c2)OCO3)c1	3%	-19%	-30	0%	0	?
CS(=O)(=O)N1CCN(c2ccccc2NC(=O)c2ccc(Cl)cc2)CC1	6%	-7%	0	-1%	0	-5%
COc1ccc2c(c1)c(=O)c(C(=O)c1ccc(C)cc1)cn2Cc1ccccc1F	5%	?	·	·	·	?
Cc1cccc(NNC(=S)Nc2c(C)cccc2C)c1	20%	?	-3	-14%	-102*	?
CCCn1c(=O)c2sccc2n2c(CCCC(=O)Nc3ccccc3F)nnc12	3%	?	·	·	·	0%
Cc1cc(NC(=O)CSc2nnnn2-c2ccc(C(C)C)cc2)no1	0%	?	11	-8%	3	?
CCOc1ccc(Oc2c(C)oc3cc(O)ccc3c2=O)cc1	5%	-14%	7	-2%	55	2%
COC(=O)CSc1nc(COc2ccccc2)nc2ccccc12	·	-10%	8	9%	6	13%

From PubChem
